Test results published in PubChem BioAssay AID1224856 (National Center for Advancing Translational Sciences (NCATS), 2016).
Inconclusive results are not listed. Entries that show only a call come without a potency. Activity calls are given as the source filed them. Calls come from the whole dose curve; as a rule, active = well fitted curve in the direction sought with a large enough effect; inconclusive = small, poorly fitted or top-dose-only effect, or another doubt; inactive = no such curve, though single readings can be large or run the other way.

experiment: Cell viability assay for measurement of the protective activity of small molecules against cell death caused by Zika virus infection in human astrocytes; details: human astrocytes ZIKV-induced death, ATP luminescence, 72 h; series mostly up to 46.1 µM
Source text: National Center for Advancing Translational Sciences [NCATS] Johns Hopkins University School of Medicine Florida State University Assay Overview: Zika virus infection causes cell death in certain cell types including human neural progenitor cells (hNPCs), astrocytes, and astrocytoma cell line (SNB-19). This cell viability assay measures the ATP content (level) in human astrocytes using a luminescence readout that is proportional to viable cell numbers. Decrease in the luminescence signal after Zika virus infection indicates the cell death caused by Zika virus. Small molecule inhibitors […] the decreased luminescence signal after Zika virus infection, indicating the protective effect of that small molecule on the cell death caused by Zika virus infection. This observed protective effect of small molecules against Zika virus induced cell death may result from inhibition of virus replication or cellular response to the virus infection.
Assay Protocol Summary: The medium for astrocytes contains AM basal medium (ScienCell, Cat.# 1801), AGS (ScienCell, Cat.# 1801), 10% FBS, and 1% Pen/Strep. The ATP content assay kit (PerkinElmer, Cat.# 6016731) was used to determine cell viability. The reagent was reconstituted and prepared as described by the manufacturer. Cells were seeded in 384- or 1536-well assay plates and cultured at 37 C with 5% CO2 for 16 to 20 hours. The typical cell seeding density in the 1536-well plate assay is 350 cells/well in 3 ul medium for astrocytes in the tissue cultured treated/PDL coated plates. Compounds were added to cells and incubated for one hour before addition of ZIKV solution to cells (2 FFU/cell). After incubation at 37 C with 5% CO2 for 72 hours, the reagent mixture of the ATP content assay kit was added to each well, followed by incubation at room temperature for 10 minutes. The luminescence intensity of the assay plates was measured using a ViewLux plate reader (PerkinElmer). […] The percentage inhibitions of the decreased cell viability by small molecule inhibitors were then calculated.

Row | Compound | Potency
1 | O=C1C[C@@H](c2ccc(O)cc2)Oc2cc(O)cc(O)c21 | inactive
2 | O=c1c(-c2ccc(O)cc2)coc2cc(O)ccc12 | inactive
3 | O=C1C=CC[C@@H]2[C@H]3CCCN4CCC[C@@H](CN12)[C@@H]34 | inactive
4 | CC1(C)OC2=C(C(=O)c3ccccc3C2=O)[C@H](NCc2ccccc2)[C@H]1O | inactive
5 | CC(C)c1ccc2oc3nc(N)c(C(=O)O)cc3c(=O)c2c1 | inactive
6 | CC(C(=O)O)c1ccc(C(=O)c2cccs2)cc1 (stereo not given) | inactive
7 | CCCCCCOc1ccccc1C(N)=O | inactive
8 | CCC(C(=O)O)c1ccc(N2Cc3ccccc3C2=O)cc1 (stereo not given) | inactive
9 | O=C1c2ccccc2C(=O)c2c1ccc(O)c2O | inactive
10 | N#C/C(=C\c1ccc(O)c(O)c1)C(=O)Nc1ccccc1 | inactive
11 | O=C1c2ccccc2-[n+]2ccc3c([nH]c4ccccc43)c21 | inactive
12 | COC1(CS(=O)c2ccccc2)CCN(CCc2c[nH]c3ccc(F)cc23)CC1 (stereo not given) | inactive
13 | Cc1cccc(C#Cc2ccccc2)n1 | inactive
14 | Cc1ccc(O)c(-n2nc3ccccc3n2)c1 | inactive
15 | COc1ccc(CC2=NN3C([C@@H](CCc4ccccc4)[C@@H](C)O)=NC(C)C3C(=O)N2)cc1OC (stereo not given in full) | inactive
16 | CC(C)[C@H]1C(=O)N[C@H](CO)Cc2c[nH]c3cccc(c23)N1C | 1.09 µM (active)
17 | CC[C@]1(O)C[C@H]2CN(CCc3c([nH]c4ccccc34)[C@@](C(=O)OC)(c3cc4c(cc3OC)N(C=O)[C@H]3[C@@](O)(C(=O)OC)[C@H](OC(C)=O)[C@]5(CC)C=CCN6CC[C@]43[C@@H]65)C2)C1 | inactive
18 | O=C(O)c1cccc(-c2noc(-c3ccccc3F)n2)c1 | inactive
19 | COc1cccc(-c2cc(=O)c3ccccc3o2)c1N | inactive
20 | Cc1nc(N)sc1-c1ccnc(Nc2ccc(N3CCOCC3)cc2)n1 | inactive

Row | Compound | Potency
21 | Cc1oncc1C(=O)Nc1ccc(C(F)(F)F)cc1 | inactive
22 | Nc1c(S(=O)(=O)O)cc(Nc2ccc(Nc3nc(Cl)nc(Nc4ccc(S(=O)(=O)O)cc4)n3)c(S(=O)(=O)O)c2)c2c1C(=O)c1ccccc1C2=O | inactive
23 | COCCn1c2c([n+](Cc3cnccn3)c1C)C(=O)c1ccccc1C2=O | inactive
24 | O=C1NC(=O)C(=Cc2ccc(-c3ccc(F)cc3)o2)S1 | inactive
25 | Cc1ccc(C(=O)c2ccc(CC(=O)O)n2C)cc1 | inactive
26 | N#CC1(c2ccc(NC(=O)c3cccnc3NCc3ccncc3)cc2)CCCC1 | inactive
27 | O=S(=O)(O)CCSSCCS(=O)(=O)O | inactive
28 | COc1cccc(-c2ccc(NC(=O)C3=C(C(=O)O)CCC3)c(F)c2)c1 | inactive
29 | CC(C(=O)O)c1ccc(-c2ccccc2)c(F)c1 (stereo not given) | inactive
30 | CC(=C(CCOC(=O)C(C)C)SSC(CCOC(=O)C(C)C)=C(C)N(C=O)Cc1cnc(C)nc1N)N(C=O)Cc1cnc(C)nc1N | inactive
31 | CS(=O)(=O)c1ccc(-c2cn3ccccc3n2)cc1 | inactive
32 | O=C(Nc1ccc(C(=O)O)c(O)c1)c1ccccc1 | inactive
33 | Nc1ncnc2c1ncn2[C@@H]1O[C@@H](CO)[C@H](O)[C@H]1O | inactive
34 | O=C(O)c1ccccc1NCCc1ccccc1 | inactive
35 | CC[n+]1c(-c2ccccc2)c2cc(N)ccc2c2ccc(N)cc21 | 1.95 µM (active)
36 | CN1CC(=O)N2C(Cc3c([nH]c4ccccc34)[C@H]2c2ccc3c(c2)OCO3)C1=O (stereo not given in full) | inactive
37 | O=C1C(Cl)=C(NCCN2CCOCC2)C(=O)c2ncccc21 | inactive
38 | CCOC1OC(=O)C[C@H]1NC(=O)[C@@H]1CCCN1C(=O)[C@@H](NC(=O)c1ccc(N)c(Cl)c1)C(C)(C)C (stereo not given in full) | inactive
39 | Cc1c(NC(=O)c2ccc(C(C)(C)C)cc2)cccc1-c1cn(C)c(=O)c(Nc2ccc(C(=O)N3CCOCC3)cc2)n1 | inactive
40 | O=C(c1ccccc1)c1ccc2n1CCC2C(=O)O (stereo not given) | inactive
